PubChem BioAssay AID652189 (Johns Hopkins Ion Channel Center, 2013)
The campaign covered roughly 2,300 compounds. About 900 (39%) were called active.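 Rule for the calls: active = mean duplicate percent inhibition, scaled so buffer wells are 0 and the reference blocker 100, over three buffer SD above buffer mean; inactive = the rest.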 A selection follows.

What follows are compounds tested against Anoctamin-1 (Mus musculus) (UniProt Q8BHY3) (assay: blockers of mouse ANO1 channel, retest – cell-based, re-confirmation, confirmation (AID 652189)). Settings: HEK293 TMEM16A/YFP-H148Q, iodide quench fluorescence, at 10 µM, ionomycin added to raise cell calcium; active compounds read high.
Sequence of Anoctamin-1 (Mus musculus) (Q8BHY3 whole entry, looked up): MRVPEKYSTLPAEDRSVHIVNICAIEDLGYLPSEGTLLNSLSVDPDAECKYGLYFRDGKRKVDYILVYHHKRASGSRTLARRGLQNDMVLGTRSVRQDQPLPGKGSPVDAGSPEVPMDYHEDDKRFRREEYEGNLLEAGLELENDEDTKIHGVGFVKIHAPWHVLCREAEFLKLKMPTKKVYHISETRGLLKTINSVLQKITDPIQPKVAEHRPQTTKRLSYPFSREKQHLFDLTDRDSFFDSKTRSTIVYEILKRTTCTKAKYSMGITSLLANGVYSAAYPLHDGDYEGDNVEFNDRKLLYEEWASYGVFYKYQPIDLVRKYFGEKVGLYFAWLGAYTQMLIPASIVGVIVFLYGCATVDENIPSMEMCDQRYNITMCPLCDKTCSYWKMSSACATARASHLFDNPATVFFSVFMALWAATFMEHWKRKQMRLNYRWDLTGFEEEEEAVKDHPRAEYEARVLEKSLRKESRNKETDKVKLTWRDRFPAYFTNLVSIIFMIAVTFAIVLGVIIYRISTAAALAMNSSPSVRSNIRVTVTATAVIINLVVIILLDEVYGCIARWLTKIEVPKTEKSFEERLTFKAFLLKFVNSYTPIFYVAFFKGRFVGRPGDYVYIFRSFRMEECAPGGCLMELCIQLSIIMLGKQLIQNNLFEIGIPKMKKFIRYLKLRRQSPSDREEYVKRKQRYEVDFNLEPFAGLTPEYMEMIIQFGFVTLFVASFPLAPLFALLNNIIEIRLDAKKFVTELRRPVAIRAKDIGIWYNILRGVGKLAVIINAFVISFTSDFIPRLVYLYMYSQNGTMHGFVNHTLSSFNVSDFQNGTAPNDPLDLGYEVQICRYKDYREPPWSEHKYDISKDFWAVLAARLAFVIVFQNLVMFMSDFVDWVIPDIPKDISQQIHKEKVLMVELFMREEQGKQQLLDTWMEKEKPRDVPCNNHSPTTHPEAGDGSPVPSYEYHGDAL
`CSc1nsc(NC(=O)Nc2ccccc2)n1` was tested, and the inhibition was 45% (active).
With `Fc1ccc2[nH]c3c(N4CCSCC4)ncnc3c2c1` the inhibition was 41.5% (active).
`S=C(NCc1cccs1)Nc1ccc(Cl)cc1` was tested, and the inhibition was “inactive”.
For `Cc1ccc2c(c1)N(CC(=O)N1CCCc3ccccc31)C(=O)C(C)O2` (configuration not stated), the inhibition was “inactive”.
`N#CC1=C(SCc2ccccc2)NC(=O)C(C#N)C12CCCC2` (configuration not stated) was tested, and the inhibition was 17.5% (active).
In the case of `CCn1nccc1C(=O)Nc1ccc(S(=O)(=O)NC23CC4CC(CC(C4)C2)C3)cc1`, the inhibition is reported as “inactive”.
With `CC(NC(=O)c1ccco1)C(=O)Nc1nc(-c2ccccn2)cs1` (configuration not stated) the inhibition was “inactive”.
With `N#Cc1nc(COc2ccc(-c3ccccc3)cc2)oc1NCc1cccnc1` the inhibition was “inactive”.
With `CN(Cc1cccnc1)C(=O)c1cc(COc2ccc3ncccc3c2)on1` the inhibition was “inactive”.
In the case of `CSc1nnc2c(n1)OC(c1ccsc1)N(C(C)=O)c1ccccc1-2` (configuration not stated), the inhibition is reported as “inactive”.
`COc1ccc(C(=O)NC2CCCc3c2cnn3-c2cccc(C)c2C)c(OC)n1` (configuration not stated) was tested, and the inhibition was 65.5% (active).
With `COc1cc(CC(=O)Nc2nc(-c3ccc(F)c(F)c3)cs2)cc(OC)c1OC` the inhibition was 25.5% (active).
For `CCCc1cc(=S)n2c([nH]c3ccccc32)c1C#N`, the inhibition was 35.5% (active).
`O=C(O)c1ccc(NC(=O)C2CCCCC2)cc1` was tested, and the inhibition was “inactive”.
`COc1ccc(CCC(=O)c2ccc(OC)cc2)cc1` was tested, and the inhibition was “inactive”.
For `Cc1ccc(F)cc1NC(=O)Cc1nn(C)c(=O)c2ccccc12`, the inhibition was 34.5% (active).
`O=C(NCCc1ccc2c(c1)OCCO2)c1cc2ccccc2o1` was tested, and the inhibition was 21% (active).
In the case of `Cc1cccc(N=Nc2c(O)[nH]c3ccc(F)cc23)c1`, the inhibition is reported as “inactive”.
`COc1ccc(-n2c(C)cc(C(=O)CSc3nnc(-c4cccs4)o3)c2C)cc1` was tested, and the inhibition was “inactive”.
In the case of `CCc1cc2c(N3CCN(c4nnc(CC)s4)CC3)ncnc2s1`, the inhibition is reported as 40% (active).
With `c1ccc(-c2nnc(SCc3nc4ccccc4[nH]3)o2)cc1` the inhibition was “inactive”.
`C=C(C)Cn1c(C)cc(C)c(S(=O)(=O)c2ccccc2C)c1=O` was tested, and the inhibition was “inactive”.
With `COc1ccc(NC(=O)C2=CC(c3ccc(OC)c(OC)c3)=NS(=O)(=O)N2C)cc1` the inhibition was 27% (active).
With `Cc1nc2ccccc2cc1OCc1ccc(F)cc1` the inhibition was 22.5% (active).
With `O=C(N/N=C/c1cc(Cl)cc([N+](=O)[O-])c1O)C(O)(c1ccccc1)c1ccccc1` the inhibition was “inactive”.
`COc1ccc(S(=O)(=O)NCCCCOc2ccc(Cl)cc2)cc1` was tested, and the inhibition was 23.5% (active).
With `O=c1cc(C(F)(F)F)[nH]c(=O)n1C1CCCCC1` the inhibition was “inactive”.
With `O=C(NC(=S)Nc1ccccc1C(=O)O)c1ccc(-c2ccc(Br)cc2)o1` the inhibition was “inactive”.
For `COc1ccc(-c2nc(CCNC(=O)c3ccc(Br)o3)cs2)cc1`, the inhibition was “inactive”.
For `CCN(CC)S(=O)(=O)c1ccc(N(C)Cc2ccc(C(F)(F)F)cc2)nc1`, the inhibition was 22% (active).
With `CCOC(=O)C(Sc1ncc(C#N)c(N)n1)C(C)C` (configuration not stated) the inhibition was “inactive”.
In the case of `Cc1nc(C)c(-c2csc(NCCc3ccccc3)n2)s1`, the inhibition is reported as 36% (active).
`Cc1noc(C)c1COC(=O)c1cc2ccccc2cc1O` was tested, and the inhibition was “inactive”.
For `CCOC(=O)C1CCN(c2ncnc3c2oc2ccc(Br)cc23)CC1`, the inhibition was 28% (active).
In the case of `Cc1cc(C)cc(NS(=O)(=O)c2ccc(Oc3ncc(C(F)(F)F)cc3Cl)cc2)c1`, the inhibition is reported as “inactive”.
`CN(C)c1cc[n+](Cc2ccccc2)cc1` was tested, and the inhibition was “inactive”.
With `Cc1ccc(-n2[nH]c(C)c(/C=N/N3C(=O)c4cccc5cccc(c45)C3=O)c2=O)cc1` the inhibition was “inactive”.
For `Cc1ccc(C)c(N2CCN(S(=O)(=O)c3ccc4c(c3)oc(=O)n4C)CC2)c1`, the inhibition was “inactive”.
For `CCOC(=O)N1CC=C2C(C#N)=C(N)C(C#N)(C#N)[C@H](c3cccs3)[C@H]2C1`, the inhibition was “inactive”.
With `Cc1ccc(N2C(=O)S/C(=C/c3cn(C)c4ccccc34)C2=O)cc1` the inhibition was “inactive”.
For `CN1c2ccc(C=O)c3c(C=O)ccc(c23)N(C)C1(C)C`, the inhibition was “inactive”.
`CC(=O)c1cc(CN2CCC(C(=O)Nc3cccc(-c4cscn4)c3)CC2)cs1` was tested, and the inhibition was 21.5% (active).
`C=CCn1c(SCC(=O)Nc2nc3ccccc3s2)nnc1-c1ccccc1O` was tested, and the inhibition was 30.5% (active).
For `Cc1ccc(C)c(N2CCN(C(=O)CCCCn3c(=O)[nH]c4ccccc4c3=O)CC2)c1`, the inhibition was “inactive”.
With `CCOC(=O)c1cccc(NC(=O)CCn2nnc3ccccc32)c1` the inhibition was “inactive”.
In the case of `Cn1c(CN2CCOCC2)nc2cc(NC(=O)c3ccc(Cl)cc3)ccc21`, the inhibition is reported as 20% (active).
For `Cn1c(CCN2CCCCCC2)nc2cc(NC(=O)Nc3ccccc3)ccc21`, the inhibition was “inactive”.
`Cc1ccc2c(c1)N(S(=O)(=O)c1cc(-c3cc(C)no3)ccc1C)CCO2` was tested, and the inhibition was 42.5% (active).
`COc1ccc(Cl)cc1NC(=O)CCS(=O)(=O)c1cc2c(cc1C)NC(=O)CO2` was tested, and the inhibition was “inactive”.
For `O=C(CSCc1ccc(Cl)cc1)N1CCN(Cc2ccc3c(c2)OCO3)CC1`, the inhibition was 20% (active).
`S=C(NCC1CCCO1)N1CCN(c2ccc(Cl)c(Cl)c2)CC1` (configuration not stated) was tested, and the inhibition was 21% (active).
In the case of `COc1ccc(OCC(=O)NCCc2ccc(S(N)(=O)=O)cc2)cc1`, the inhibition is reported as “inactive”.
`Cc1nc(SCC(=O)N2CCc3ccccc3C2)c2c(C)c(C)sc2n1` was tested, and the inhibition was “inactive”.
For `CC(C)CNC(=S)NNC(=O)c1nn(C)cc1Cl`, the inhibition was “inactive”.
For `Cc1ccccc1-n1nnnc1SCCCC(=O)c1ccc(F)cc1`, the inhibition was “inactive”.
`COC(=O)c1ccc(NC(=O)c2ccccc2NS(=O)(=O)c2ccccc2)cc1` was tested, and the inhibition was 29.5% (active).
`O=C(CNCCC1=CCCCC1)Nc1ccccc1N1CCCCCC1` was tested, and the inhibition was 19.5% (active).
For `O=S1(=O)CCN(Cc2ccccc2Cl)CC1`, the inhibition was “inactive”.
For `CCCOc1ccc(Cc2c(Cl)nc(SC)nc2NC)cc1`, the inhibition was 44.5% (active).
For `COC(=O)c1ccc(COC(=O)c2c(C)nn(Cc3ccccc3Cl)c2Cl)o1`, the inhibition was 16% (active).
For `Cc1[nH]n(-c2cccc(Cl)c2)c(=O)c1-c1ccc(Cl)cc1`, the inhibition was 24% (active).
In the case of `Cc1ccc(-c2noc(CSc3nnnn3-c3ccccc3)n2)cc1`, the inhibition is reported as “inactive”.
In the case of `CCCC(=O)Nc1ccccc1N1CCN(C(=O)c2ccccc2)CC1`, the inhibition is reported as “inactive”.
In the case of `CCCCn1ccnc1C(=O)c1cccc(S(=O)(=O)N2c3ccccc3CC2C)c1` (configuration not stated), the inhibition is reported as “inactive”.
With `Cc1ccc(NC(=O)C(C)c2cccc(C(=O)c3ccccc3)c2)cc1` (configuration not stated) the inhibition was 30.5% (active).
For `COc1cccc(CNS(=O)(=O)c2ccc3c(c2)CC(C)N3C(=O)C2CCC2)c1` (configuration not stated), the inhibition was 19.5% (active).
For `Cc1ccc(NC(=O)CN(C)CC(=O)Nc2cccc(F)c2)cc1[N+](=O)[O-]`, the inhibition was 24.5% (active).
With `O=C1c2ccccc2C(Nc2ccc3c(c2)OCCO3)N1Cc1ccco1` (configuration not stated) the inhibition was “inactive”.
`O=C(COC(=O)CCc1c[nH]c(=O)[nH]1)Nc1ccccc1Cl` was tested, and the inhibition was “inactive”.
With `COc1ccc(CNc2nnnn2C)cc1` the inhibition was “inactive”.
For `Cc1ccc(-c2csc(-c3c[nH]c4ccccc34)n2)cc1`, the inhibition was “inactive”.
`CCC(=O)Nc1ccc2nc(C)n(Cc3ccccc3Cl)c(=O)c2c1` was tested, and the inhibition was “inactive”.
For `Cc1nc2c(C(=O)NCc3ccc4c(c3)OCO4)c[nH]n2c(=O)c1Cc1ccccc1F`, the inhibition was 18% (active).
With `O=C(COc1ccccc1)NCc1ccc2c(c1)OCO2` the inhibition was “inactive”.
For `S=C(NCc1ccc(Cl)cc1)NC12CC3CC(CC(C3)C1)C2`, the inhibition was 46% (active).
In the case of `O=C(Nc1nc(-c2ccc3c(c2)OCO3)cs1)c1ccncc1`, the inhibition is reported as “inactive”.
`O=C(Nc1cccc(S(=O)(=O)Nc2ccc(Cl)cc2)c1)c1ccc2c(c1)OCCO2` was tested, and the inhibition was 19% (active).
`O=C(CN1CCN(C(=S)NC2CCCC2)CC1)Nc1ccc(Oc2ccccc2)cc1` was tested, and the inhibition was “inactive”.
`Cc1cc(C=O)c(C)n1-c1ccc(NC2CCCCC2)c([N+](=O)[O-])c1` was tested, and the inhibition was 23.5% (active).
`CCOC(=O)N1CCN(C(=O)c2ccc3c(c2)N(Cc2ccc(C)cc2)CCS3)CC1` was tested, and the inhibition was “inactive”.
In the case of `Fc1ccc(CSc2nnc(-c3cc4c(s3)-c3ccccc3CC4)o2)cc1`, the inhibition is reported as “inactive”.
For `Cc1ccc(C(=O)O)cc1-c1ccc(/C=C2\SC(=O)N(CC(=O)Nc3ccc4c(c3)OCO4)C2=O)o1`, the inhibition was “inactive”.
`CC(=O)c1c(C)[nH]c(C(=O)COC(=O)c2cccc(S(=O)(=O)N(C)c3ccccc3)c2)c1C` was tested, and the inhibition was 33.5% (active).
`C=CCSc1nsc(NC(=O)Nc2cccc(C(C)=O)c2)n1` was tested, and the inhibition was 53% (active).
For `O=C(Nc1ccccc1)c1ccccc1NC(=O)C(F)(F)F`, the inhibition was 26.5% (active).
With `CC(C)(C)C(=O)/C(C#N)=C/c1ccc(O)cc1` the inhibition was 23% (active).
With `CSc1cccc(NC(=S)N(C(C)C)C(C)c2ccccn2)c1` (configuration not stated) the inhibition was “inactive”.
With `Cc1ccc(N)cc1-n1c(C)ccc1C` the inhibition was “inactive”.
For `COc1ccc2[nH]cc(/C=C(/C#N)S(=O)(=O)c3ccccc3)c2c1`, the inhibition was 28% (active).
For `Cc1nc(CNS(=O)(=O)c2ccc(Oc3ccccc3)cc2)cs1`, the inhibition was “inactive”.
In the case of `CC1CCN(C(=O)c2ccc(CSc3ccc(Cl)cc3)cc2)CC1`, the inhibition is reported as 50.5% (active).
With `Cc1ccc(-n2ncc3c(N4CCN(c5ccc(F)cc5)CC4)ncnc32)c(C)c1` the inhibition was 28.5% (active).
In the case of `CCOC(=O)C1=C(CN2CCc3ccccc32)NC(=O)NC1c1cccc([N+](=O)[O-])c1` (configuration not stated), the inhibition is reported as “inactive”.
With `N#Cc1nc(N)nc(N(c2ccccc2)c2ccccc2)n1` the inhibition was “inactive”.
With `CCCCNC(=O)CSc1nc2n[nH]c(C)c2c(=N)n1-c1cccc(Cl)c1C` the inhibition was “inactive”.
`CC1=NN(c2cccc(Cl)c2)C(=O)C12CC(C)=C(C)CS2` (configuration not stated) was tested, and the inhibition was “inactive”.
For `O=C1NC(=O)C2C1C(c1ccc([N+](=O)[O-])cc1)=NN2Cc1ccccc1` (configuration not stated), the inhibition was “inactive”.
For `CN(c1cccc(NC(=O)c2ccc(CN3CCc4ccccc4C3)cc2)c1)S(C)(=O)=O`, the inhibition was 20.5% (active).
`COc1ccc(CN(C)C(=O)CC(c2ccccc2)c2ccccc2)cc1` was tested, and the inhibition was “inactive”.
In the case of `Cc1cccc(-n2c(SCC(N)=O)nc3c(c2=O)C2(CCCCC2)Cc2ccccc2-3)c1`, the inhibition is reported as 22% (active).
`CCCCCc1ccc(-c2ccc(C(=O)O)cc2)nc1` was tested, and the inhibition was “inactive”.
With `Cn1c(=O)n(C)c2cc(S(=O)(=O)N3CCCc4ccccc43)ccc21` the inhibition was “inactive”.
